PolyA inh = polyadenylation inhibitors in yeast reporter cells, primary screen, luminescence, S. cerevisiae; S. cerevisiae SKY197-pL101 polyadenylation reporter, beta-gal luminescence; efflux-impaired pdr1/pdr3 knockout yeast; score 100 = 6 SD above DMSO; activity score, % at 12 µM; 300,000 compounds, 0.02% hits; AID 1875, 2009;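 active = lowest replicate activity score at least 50, where 100 means six control SD above control mean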;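 note: yeast exposed to compound for 9 h at 30 °C; higher score means more reporter readthrough which indicates perturbed polyadenylation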
MOR-DOR inv ag = inverse agonists of MOR-DOR heterodimerization, primary screen, cell-based, luminescence | cell-based MOR-DOR heterodimer luminescence, inverse agonism | inhibition, % at 9.3 µM | 340,000 compounds, 0.21% hits | AID 504357, 2011; in the data active = inhibition above about 22%, passing the limit was not always enough
HTR5A inv ctr = HTR5A inverse agonists in luminescence cell assay, primary screen, counter-screen for OPRM1-OPRD1 heterodimer inverse agonist project, full-deck HTS | 5-hydroxytryptamine receptor 5A (Homo sapiens), P47898 | HTR5A cell line, inverse agonism | inhibition, % at 9.3 µM | 340,000 compounds, 0.083% hits; in the data active = inhibition mostly above about 23%, no sharp cut-off; inactive = mostly below about 18%
Target sequence (P47898 whole entry, looked up): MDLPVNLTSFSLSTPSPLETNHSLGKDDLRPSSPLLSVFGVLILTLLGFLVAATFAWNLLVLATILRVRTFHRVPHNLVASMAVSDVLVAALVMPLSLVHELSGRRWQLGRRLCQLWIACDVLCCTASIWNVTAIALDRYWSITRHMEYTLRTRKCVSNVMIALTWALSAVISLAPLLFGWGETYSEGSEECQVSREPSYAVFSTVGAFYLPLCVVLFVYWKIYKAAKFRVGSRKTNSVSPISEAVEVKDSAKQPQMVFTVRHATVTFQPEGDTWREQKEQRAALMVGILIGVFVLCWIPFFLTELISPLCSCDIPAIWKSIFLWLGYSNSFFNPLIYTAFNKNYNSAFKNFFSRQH
MOR-DOR ag = agonists of OPRM1-OPRD1 heterodimerization, primary screen, cell-based, luminescence | Mu-type opioid receptor (Homo sapiens) + Delta-type opioid receptor (Homo sapiens), … | cells | activation, % at 9.3 µM | 340,000 compounds, 0.3% hits | AID 504326, 2011; in the data active = activation above about 18%
NALP1 inh = NALP1 inflammasome inhibitors in reconstituted yeast, colorimetric, S. cerevisiae, triplicate retest. S. cerevisiae NALP1/ASC/caspase-1 growth, X-gal OD620, 72 h. inhibition, % at 10 µM. 280,000 compounds, 0.61% hits. AID 2071, 2009; in the data active = inhibition mostly above about 24%, no sharp cut-off; inactive = mostly below about 32%
HTR5A ag ctr = HTR5A agonists in luminescence cell assay, primary screen, counter-screen for OPRM1-OPRD1 heterodimer agonist project, full-deck HTS | cell-based | activation, % at 9.3 µM | 340,000 compounds, 0.61% hits | AID 504692, 2011; in the data active = activation mostly above about 9.5%, no sharp cut-off; inactive = mostly below about 7.6%
Numbers stand for hits; – = inactive; ? = inconclusive; · = not tested or not shown. Shown are actives, neighbours in structure and some others; about 1.6% of the full set was active somewhere.

SMILES	PolyA inh	MOR-DOR inv ag	HTR5A inv ctr	MOR-DOR ag	NALP1 inh	HTR5A ag ctr
CCCOc1ccc(C(=O)C(CN2CCCC2)c2ccccc2)cc1 (stereo unspecified)	–	–	–	–	60	–
CC1Nc2ncnc(N3CCN(c4ccccn4)CC3)c2N(Cc2ccccc2)C1=O (stereo unspecified)	–	45	43	–	·	–
Cc1cccc(C)c1Nc1nnc(SC(C)C(=O)Nc2c(C)n(C)n(-c3ccccc3)c2=O)s1 (stereo unspecified)	–	–	–	–	–	–
Cc1ccccc1-c1cc(C(=O)NCc2ccc3c(c2)OCO3)n(CC2CC(c3cccnc3)=NO2)n1 (stereo unspecified)	·	–	–	–	·	–
C=CCN(c1ccccc1)S(=O)(=O)c1cccc(C(=O)NC2CCN(Cc3ccccc3)CC2)c1	–	–	–	–	·	–
CCCCOc1ccc(C(=O)C(CN2CCOCC2)c2ccccc2)cc1 (stereo unspecified)	–	–	–	–	–	–
CCOc1ccc(NC(=O)NCCN2CCN(c3cccc(C)c3C)CC2)cc1	–	–	–	–	–	11
CC(=O)Nc1cc2nc(C)n(Cc3ccc([N+](=O)[O-])cc3)c2nc1C	–	–	–	–	–	–
CCn1ncc(C(=O)Nc2cccc(Cl)c2)c1C	–	–	–	–	45.2	–
O=[N+]([O-])c1ccccc1/C=C/C=N/n1c(-c2ccccc2)n[nH]c1=S	–	–	–	–	–	13.2
CCC1C/C(=C\c2cccnc2)C(=O)/C(=C/c2cccnc2)C1 (stereo unspecified)	·	–	–	–	76.2	–
O=C1C2C3C=CC(C4CC34)C2C(=O)N1Cc1ccco1 (stereo unspecified)	–	–	–	–	–	–
COc1cc([C@H]2c3[nH]c4ccccc4c3C[C@H]3C(=O)N4[C@@H](c5cc(OC)c(OC)c(OC)c5)c5[nH]c6ccccc6c5C[C@H]4C(=O)N23)cc(OC)c1OC	–	–	–	21	–	–
N=c1sccn1CC(=O)Nc1ccccc1Oc1ccccc1	–	–	–	–	38	–
CC(=O)c1ccn(S(=O)(=O)c2ccccc2)c1	–	–	–	–	–	–
Cc1[nH]c2ccccc2c1NC(=O)CN1CCN(C(=O)c2ccco2)CC1	–	·	·	·	41.8	·
COc1ccc(-c2noc(CSc3nc(-c4ccccc4)cc(=O)[nH]3)n2)cc1	–	–	–	–	40	–
O=C1/C(=C/c2ccccc2)CCCc2ccccc21	–	–	–	–	57.2	–
CN(C)CCC(c1ccc(Cl)cc1)c1ccccn1 (stereo unspecified)	–	–	–	–	–	–
Cc1cccc(-c2nnc(SCC(=O)NC3CC3)n2C)c1	–	–	–	–	28.0	–
O=C(O)C1CC=CCC1C(=O)NCCc1cccc(Cl)c1 (stereo unspecified)	–	–	–	–	–	13
COc1cccc(CC2(CO)CCCN(Cc3ccc(-c4ccco4)cc3)C2)c1 (stereo unspecified)	–	–	–	–	–	–
COc1cccc(CC2(CO)CCCN(Cc3cc4ccccc4[nH]3)C2)c1 (stereo unspecified)	–	–	–	–	–	–
O=C(COc1ccc2ccc(=O)oc2c1)NCCCN1CCCC1=O	–	–	–	–	–	13
Cn1c(-c2ccc(C=O)s2)nc2c3ccccc3c3ccccc3c21	–	–	–	–	32	–
SMILES	PolyA inh	MOR-DOR inv ag	HTR5A inv ctr	MOR-DOR ag	NALP1 inh	HTR5A ag ctr
O=C(NCc1ccc(F)cc1)c1ccc(Br)o1	–	–	–	–	–	–
Cc1nonc1C(=O)N/N=C/c1ccncc1	–	–	–	–	–	–
CCOCCCNC(=O)/C(C#N)=C/c1ccc(Cl)c([N+](=O)[O-])c1	–	–	–	–	–	–
Cc1ccc2nc(/C(C#N)=C\c3ccc([N+](=O)[O-])o3)[nH]c2c1	·	–	–	575	52	105
N#CC1(NC(=O)CSc2nnc(Nc3ccccc3F)s2)CCCC1	·	–	–	–	·	–
Cc1cc(S(=O)(=O)NC2CC(C)(C)NC(C)(C)C2)c(Cl)cc1Cl	?	–	–	–	–	–
COCCNC(=O)CSc1nc2scc(-c3ccccc3)c2c(=O)[nH]1	–	–	–	–	·	–
Cc1c(Cl)sn(-c2ccc(Cl)cc2)c1=O	·	–	–	36	98	19
O=C(COC(=O)c1cn(-c2ccccc2)nc1-c1ccc(F)cc1)Nc1ncc(Cl)cc1Cl	–	–	–	–	–	–
Cc1c(N=Cc2cc(Br)cc(Br)c2O)cccc1C(=O)O	–	–	–	–	58	–
Cc1oc(-c2cccc3ccccc23)nc1CN1CCC[C@H]1CO	–	–	–	–	–	–
CC(C)[C@H](NC(=O)c1ccccc1Cl)C(=O)OCC(=O)NC(=O)NC1CCCC1	–	–	–	–	–	–
NC(=O)COC(=O)c1ccc2c(c1)S(=O)(=O)c1ccccc1C2=O	–	–	–	–	–	–
CN1CCN(c2nc(C#N)cc(-c3ccccc3)n2)CC1	–	–	–	–	24	–
CC(=O)OCC(=O)C1CCC2C3CC=C4CC(O)CCC4(C)C3CCC12C (stereo unspecified)	·	–	–	–	·	–
CC(=O)Nc1ccc(CN2CCC(CO)(CCOc3ccccc3)CC2)cc1	–	–	–	–	–	–
NS(=O)(=O)c1ccc(NC(=O)COC(=O)c2cn(-c3ccccc3)nc2-c2ccc(F)cc2)cc1	–	–	–	–	–	11.7
Cc1c(NCc2ccccc2O)c(=O)n(-c2ccccc2)n1C	–	–	–	–	38	–
CC(c1nccs1)N(C)C(=O)CCc1nnc(CCc2ccccc2)o1 (stereo unspecified)	–	–	–	–	–	–
CCC(C)N(C(=O)CN1C(=O)NC2(CCc3ccccc32)C1=O)C1CCS(=O)(=O)C1 (stereo unspecified)	·	–	–	–	·	–
CN1CCc2cccc3c2[C@@H]1Cc1ccc(O)c(O)c1-3	·	–	–	–	86	–
Cc1nc2ccc(NC(=O)Cc3ccc4c(c3)OCCO4)cc2s1	84	–	–	–	–	–
COc1ccc(CNC(=O)c2cc3c(=O)n4cccc(C)c4nc3n(CC3CCCO3)c2=N)cc1 (stereo unspecified)	–	–	–	–	36	–
CNC(=O)COc1coc(CN2CCN(c3ccc(F)cc3)CC2)cc1=O	–	–	–	–	–	–
C=CCNc1nc(Nc2cc(Cl)ccc2OC)nc(OC)n1	–	–	–	–	24.6	–

Screening data (PubChem)
